# Assay outcomes: PubChem BioAssay, several laboratories
# SENP6 block: blocks the human protease SENP6; Recombinant SENP6 catalytic domain, aminoluciferin luminescence; Q9GZR1; inhibition, % at 10 µM; AID 2599; 330,000 tested, 1.8% active;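 active = inhibition above about 50% at the single tested dose, limit read from the data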;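 note: plate controls were DMSO wells with enzyme for no effect and DMSO wells lacking enzyme for full effect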
# SENP8 block-1: blocks the human protease SENP8; purified SENP8, Z-RLRGG-aminoluciferin cleavage, luminescence; Q96LD8; AID 2540; inhibition, % at 10 µM; 330,000 tested, 1.2% active; in the data active = inhibition above about 50%
# Target sequence (Q96LD8 whole entry, looked up): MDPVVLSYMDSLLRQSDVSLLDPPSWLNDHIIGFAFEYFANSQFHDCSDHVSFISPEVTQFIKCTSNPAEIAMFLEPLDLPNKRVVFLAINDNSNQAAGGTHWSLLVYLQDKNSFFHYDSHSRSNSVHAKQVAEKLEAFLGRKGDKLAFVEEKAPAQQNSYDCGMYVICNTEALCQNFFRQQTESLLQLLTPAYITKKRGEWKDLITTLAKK
# HSP90 refold inh: blocks HSP90-mediated luciferase refolding in reticulocyte lysate | Rabbit reticulocyte lysate, luciferase refolding luminescence, 3 h | inhibition, % at 5.6 µM | 290,000 tested, 0.91% active | AID 1789;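 active = inhibition above the screen-wide mean plus 3 SD, computed separately per campaign, cut at about 16% in these data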;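 note: 0% = DMSO wells and 100% = 60 µM geldanamycin wells; inhibitors lower the luminescence because luciferase stays unfolded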
# SENP8 block-2: inhibitors of human SENP8 protease. AID 602440. 360,000 tested, 0.64% active. inhibition, % at 20 µM. Q96LD8. recombinant SENP8, Nedd8 substrate fluorescence; in the data active = inhibition mostly above about 40%, no sharp cut-off; inactive = mostly below about 27%
# SENP7 inh: blocks the human protease SENP7; recombinant SENP7, Z-RLRGG-aminoluciferin luminescence, 40 min; inhibition, % at 5 µM; 330,000 tested, 1.5% active;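 active = inhibition above about 50% at the single test dose, limit read from the data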;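 note: plate controls were DMSO with enzyme for no effect and no enzyme buffer wells for full effect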
# Target sequence (Q9BQF6 706-1050 limits assumed): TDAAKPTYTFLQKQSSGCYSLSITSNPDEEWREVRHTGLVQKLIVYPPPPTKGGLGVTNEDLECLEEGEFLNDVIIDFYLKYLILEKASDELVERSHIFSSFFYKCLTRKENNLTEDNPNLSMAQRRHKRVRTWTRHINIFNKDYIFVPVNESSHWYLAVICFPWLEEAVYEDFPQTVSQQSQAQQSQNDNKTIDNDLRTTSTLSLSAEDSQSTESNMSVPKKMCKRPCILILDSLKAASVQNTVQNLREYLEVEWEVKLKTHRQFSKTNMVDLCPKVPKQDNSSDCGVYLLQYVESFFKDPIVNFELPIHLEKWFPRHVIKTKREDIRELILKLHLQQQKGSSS
# LGR2 antag: Drosophila LGR2 receptor signaling inhibition; HEK293 LGR2, CRE-luciferase, bursicon-stimulated, 4 h; inhibition, % at 9.99 µM; 380,000 tested, 0.35% active; AID 720647;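 active = drop in luminescence signal, shown as inhibition above about 50% in the replicate tests, limit read from the data, passing the limit was not always enough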;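 note: agonist challenge used bursicon conditioned medium at about half maximal strength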
# SENP8 inh conf: confirmation of human SENP8 protease inhibitors; shares compounds with SENP8 block-2; 1,400 tested, 15% active; purified SENP8, Nedd8-AMC/pro-Nedd8 cleavage fluorescence, 30 min; AID 624319; inhibition, % at 25 µM; in the data active = inhibition mostly above about 39%, no sharp cut-off; inactive = mostly below about 34%
# Starred values were filed as active, the others as inactive; · = not tested or not shown. The list is not random: actives were taken first. Their share in the collection is about 2.3%.
SMILES,SENP6 block,SENP8 block-1,HSP90 refold inh,SENP8 block-2,SENP7 inh,LGR2 antag,SENP8 inh conf
NC(=O)c1ccc(N=Cc2ccc([N+](=O)[O-])s2)cc1,·,·,-4.2,60.5*,·,-15.7,95.0*
Cc1cc(C)c(-c2csc(NC(=O)C3=COCCO3)n2)c(C)c1,-8.0,2.6,·,1.2,-0.1,5.5,·
COc1ccccc1NS(=O)(=O)c1ccc(N/N=C/c2ccccc2OCC(=O)O)c([N+](=O)[O-])c1,7.6,14.1,-3.8,30.4,4.7,-10.1,·
Clc1nssc1=Nc1ccc(Br)cc1,·,·,-1.7,43.6*,·,-11.9,12.0
CC(=O)c1cnc2cc(-c3ccccc3)nn2c1C,-11.6,-15.5,-0.6,-276.7,-5.3,-74.7,·
COc1ccc(/C=N/Nc2nc(C)c([N+](=O)[O-])c(N(C)c3ccccc3)n2)cc1OC,-10.4,5.4,-0.4,52.9*,2.5,·,6.5
CCNc1nc(NC(C)C)nc(N(C#N)C(C)C(=O)N(C)C)n1 (stereo not drawn),17.4,6.8,1.8,45.4*,4.5,·,-9.9
Cc1csc2c(N3CCN(C(=O)c4ccc(C(C)(C)C)cc4)CC3)ncnc12,-29.7,-15.0,5.3,40.4*,0.9,-1.1,20.1
O=C([C@H]1[C@H](CO)[C@H]2Cn3c(cccc3=O)[C@H]2N1C(=O)C1CCCC1)N1CCOCC1,·,·,·,·,·,6.6,·
CC(C)C(=O)NS(=O)(=O)c1ccc(N)cc1,1.2,-2.3,1.9,46.9*,1.2,-3.5,10.9
COc1ccc(NC(=O)COC(=O)CC2CC3CCC2C3)c([N+](=O)[O-])c1 (stereo not drawn),1.4,-6.4,8.2,40.4*,-1.4,7.9,23.2
O=[N+]([O-])c1cccc(-c2ccc(/C=N/NC(=S)Nc3cccc(F)c3)o2)c1,-17.6,6.2,-0.8,52.3*,-1.5,-5.4,10.5
CCS(=O)(=O)N1CC2(CN(C(=O)Cc3ccccn3)[C@H](CO)c3[nH]c4cc(OC)ccc4c32)C1,·,·,·,·,·,-10.9,·
c1ccc(-c2noc(-c3ccccc3-c3ccccc3)n2)cc1,-6.8,-5.6,0.3,15.2,3.5,-0.7,·
CNC(=O)N(c1ccccc1)c1ccccc1,-18.3,-14.5,-5.9,43.1*,-6.8,·,12.2
COc1ccccc1C#Cc1ccc([C@H]2[C@@H](C#N)N(C(=O)C3CCCC3)[C@@H]2CO)cc1,·,·,·,·,·,-11.0,·
N#C/C(=C/c1ccc(-c2cc(C(=O)O)cc(C(=O)O)c2)o1)c1nc2ccccc2s1,-18.5,3.4,2.1,·,2.7,·,·
COc1ccccc1C(=O)Nc1cccc(NC(C)=O)c1,-11.7,2.9,1.5,10.7,-4.0,·,·
Cc1csc(NC(=O)c2ccccc2O)n1,10.1,-3.1,-0.9,-398.6,6.3,·,·
Cc1c(N=C2N=C(NC(=O)c3cccs3)c3ccccc32)c(=O)n(-c2ccccc2)n1C,1.0,8.2,-4.0,59.8*,3.5,20.4,17.5
CN(C)C(=O)C[C@@H]1CC[C@@H]2[C@@H](COc3ccc(NC(=O)C4CCOCC4)cc3C(=O)N2C)O1,·,·,·,·,·,7.6,·
COc1ccc(O)cc1,-1.3,6.8,·,48.0*,-1.8,10.5,6.3
Cc1onc(-c2ccccc2)c1C(=O)N/N=C/c1ccc([N+](=O)[O-])s1,18.2,3.4,-0.2,30.0,0.8,10.0,·
COc1cc(C(=O)OC2CC3CCC2(C)C3(C)C)ccc1OC(C)=O (stereo not drawn),2.0,-7.1,0.3,61.5*,-3.8,-34.4,6.7
Cc1ccc(NC(=O)C[n+]2ccn(C3=C([O-])c4ccccc4C3=O)c2)cc1,-0.9,4.3,0.9,32.9,8.4,18.5,·
SMILES,SENP6 block,SENP8 block-1,HSP90 refold inh,SENP8 block-2,SENP7 inh,LGR2 antag,SENP8 inh conf
CC1=NN(c2ccc(S(=O)(=O)O)cc2Cl)C(=O)C1,9.3,-6.4,5.3,75.6*,5.1,15.4,9.7
COc1cc(NCCCCCCN)c2ncccc2c1OC,·,·,·,72.4*,·,2.2,96.3*
Nc1c(N2CCOCC2)cc(Cl)c2nonc12,23.1,13.0,7.6,1.5,20.6,·,·
Cc1ccccc1-c1cnn(-c2cccc([N+](=O)[O-])c2)c1N,-4.0,14.7,-1.2,11.3,3.2,-19.7,·
CC(C)NC(=O)N(C)C[C@@H]1Oc2c(NS(=O)(=O)c3ccccc3)cccc2C(=O)N([C@H](C)CO)C[C@H]1C,·,·,·,·,·,-10.7,·
Cc1noc(C)c1NC(=O)N(C)C[C@@H]1Oc2ccc(NC(=O)CCCCCC(=O)Nc3ccccc3N)cc2C(=O)N([C@H](C)CO)C[C@@H]1C,·,·,·,·,·,1.1,·
C[C@H](CO)N1C[C@H](C)[C@@H](CN(C)C(=O)CC2CC2)Oc2cc(C3=CCCC3)ccc2S1(=O)=O,·,·,·,·,·,1.2,·
O=C(O)CC1c2ccccc2CCN1S(=O)(=O)c1cccs1 (stereo not drawn),-15.6,-3.1,·,43.0*,-6.0,·,-8.8
Nc1nonc1OCCN1CCN(c2ccc([N+](=O)[O-])c3cccnc23)CC1,1.4,-1.9,2.7,47.4*,-7.4,·,24.8
O=C(c1ccccc1)[C@@H]1[C@@H](C(=O)c2ccc(F)cc2)[C@@]2(C(=O)Nc3ccccc32)[C@H]2c3ccccc3C=CN12,64.4*,28.4,7.0,53.8*,13.0,2.5,65.8*
CC1CCN(c2ccc(NC(=S)NC(=O)c3ccco3)cc2)CC1,-17.0,-5.6,-3.0,42.4*,-8.1,·,12.0
Cc1cc(C)n(-c2cc(N3CCN(C(=O)c4ccccc4C)CC3)ccc2[N+](=O)[O-])n1,-20.3,0.7,-2.9,53.0*,-3.5,·,23.3
CC(=O)c1ccc(NC(=O)c2cc3ccccc3o2)cc1,-3.7,-18.5,-5.6,7.6,2.7,-43.0,·
COC(=O)C1=C(C)N(C2CCCCC2)C(=O)C1,0.7,3.6,-2.0,41.9*,3.8,·,6.1
Cc1nn(Cc2ccc(Cl)c(Cl)c2)c(C)c1NC(=O)c1cn(-c2ccccc2)nc1-c1ccccc1,-2.7,-5.5,2.1,40.4*,-5.2,·,7.3
COc1ccc(CCn2nnnc2C(CC(C)C)N2CCN(c3ncccn3)CC2)cc1OC (stereo not drawn),2.2,3.7,1.6,42.8*,1.0,·,8.4
COc1ccc(NC(=O)C2CC(=O)N/C(=N/NC(=O)c3ccc(Cl)cc3)S2)cc1 (stereo not drawn),7.3,-2.3,3.7,40.5*,12.1,-3.7,9.0
Cc1cc(C)n(-c2cc(N3CCN(C(=O)c4ccc(C(C)(C)C)cc4)CC3)ccc2[N+](=O)[O-])n1,-11.7,-1.4,1.2,44.8*,0.3,·,21.7
O=C(O)c1cc(O)c2c(c1)[C@H]([C@H]1c3cc(C(=O)O)cc(O)c3C(=O)c3c(O[C@@H]4O[C@H](CO)[C@@H](O)[C@H](O)[C@H]4O)cccc31)c1cccc(OC3O[C@H](CO)[C@@H](O)[C@H](O)[C@H]3O)c1C2=O (stereo partly drawn),-69.8,22.9,·,10.0,-56.4,12.5,·
O=C(Nc1ccc(NC(=O)c2ccc3c(c2)OCCO3)cc1)c1ccccc1,-30.5,5.2,2.2,7.6,-8.8,1.3,·
CCN(CC)S(=O)(=O)c1ccc(N/N=C/c2ccccc2OCC(=O)O)c([N+](=O)[O-])c1,2.8,5.8,2.6,51.1*,4.2,-4.3,25.3
COc1ccc(-c2ccc([C@H]3[C@@H](CO)N4CCCCN(C(=O)c5ccc6c(c5)OCO6)C[C@H]34)cc2)cc1,·,·,·,·,·,8.2,·
CSCC[C@H](NC(=O)N1C[C@H]2C[C@@H](C1)c1cccc(=O)n1C2)C(=O)Nc1ccc(NC(C)=O)cc1,-4.0,-5.6,-3.6,46.5*,0.9,-26.1,8.9
C[C@H]1CN([C@@H](C)CO)C(=O)c2cccc(NC(=O)NC3CCCCC3)c2O[C@H]1CN(C)S(=O)(=O)c1cccs1,·,·,·,·,·,-8.0,·
